Laboratory results from PubChem BioAssay AID743144 (Broad Institute, 2013).
Entries with a potency or affinity are not part of this list. Results filed as inconclusive are left out. Calls of active or inactive are those of the source. The rule behind the calls is not given here.

Experiment: COV362 cell viability loss – plate reader, dry powder, SA12, cytotoxicity control for PAX8 inhibitor project, dose response (AID 743144)
Details: COV362 ovarian cancer cells; series mostly up to 35 µM

Row | SMILES | outcome
1 | C[C@@H]1CN([C@H](C)CO)C(=O)CCCn2nncc2CO[C@H]1CN(C)Cc1ccc(Oc2ccccc2)cc1 | inactive
2 | COc1ccccc1C#Cc1ccc([C@H]2[C@@H](CO)N(C(=O)C3CCCC3)[C@H]2C#N)cc1 | inactive
3 | CC(C)c1cc(C(=O)OCC(=O)N2CCN(C(=O)c3ccco3)CC2)c(O)c(C(C)C)c1 | inactive
4 | Cc1ccc(S(=O)(=O)CC(CN2CCCCC2)N2CCCCC2)cc1 (stereo not drawn) | inactive
5 | COCC(=O)N1[C@H](CO)[C@H](c2ccc(-c3cccnc3)cc2)[C@@H]1C#N | inactive
6 | COc1cccc(C#Cc2ccc([C@@H]3[C@@H](C#N)N(C(=O)C4CCCC4)[C@@H]3CO)cc2)c1 | inactive
7 | N#C[C@@H]1[C@@H](c2ccc(-c3ccccc3F)cc2)[C@@H](CO)N1C(=O)C1CCC1 | inactive
8 | COc1cccc(C#Cc2ccc([C@H]3[C@@H](CO)N(C(=O)c4ccccn4)[C@H]3C#N)cc2)c1 | inactive
9 | N#C[C@@H]1[C@@H](c2ccc(C3=CCCCC3)cc2)[C@@H](CO)N1C(=O)NC1CCCCC1 | inactive
10 | CC(C)(C)c1nnc(NC(=O)CCS(=O)(=O)c2ccccc2)s1 | inactive
11 | C[C@@H]1CN([C@@H](C)CO)S(=O)(=O)c2ccc(C#C[C@@H](C)O)cc2O[C@H]1CN(C)Cc1ccc(-c2ccccc2)cc1 | inactive
12 | COc1cccc(C#Cc2ccc([C@@H]3[C@@H](C#N)N(C(=O)C4CCCCC4)[C@@H]3CO)cc2)c1 | inactive
13 | C[C@H](CO)N1C[C@H](C)[C@@H](CN(C)S(=O)(=O)c2ccc(-c3ccccc3)cc2)OCc2cn(nn2)CCCC1=O | inactive
